Some compounds were tested as several samples or in several runs, with calls that do not always agree. Activity calls are given as the source filed them. Rule for the calls: active = hit-call score of the fitted dose curve at least 0.9, where 1 is the maximum; inactive = score below 0.9.
Experiment: ATG_AP_1_CIS: Attagene CIS-FACTORIAL HepG2 Assay for human Activator Protein 1 (AP-1) (AID 2282931)
Details: HepG2 Attagene cis-factorial AP-1 reporter mRNA; actives raise or lower the signal
Protocol: ATG_CIS is a cell-based, multiplexed-readout assay that uses HepG2, a human liver cell line, with measurements taken at 24 hours after chemical dosing in a 24-well plate.ATG_AP_1_CIS is one of 52 assay component(s) measured or calculated from the ATG_CIS assay. It is designed to make measurements of mRNA induction, a form of inducible reporter, as detected with fluorescence intensity signals by Reverse transcription polymerase chain reaction (RT-PCR) and Capillary electrophoresis technology.Data from the assay component ATG_AP_1_CIS was analyzed into 1 assay endpoint. This assay endpoint, ATG_AP_1_CIS, was analyzed with bidirectional fitting relative to DMSO as the negative control and baseline of activity. Using a type of inducible reporter, measures of mRNA for gain or loss-of-signal activity can be used to understand the reporter gene at the transcription factor-level as they relate to the gene FOS and JUN. Furthermore, this assay endpoint can be referred to as a primary readout, because this assay has produced multiple assay endpoints where this one serves a reporter gene function. To generalize the intended target to other relatable targets, this assay endpoint is annotated to the dna binding intended target family, where the subfamily is basic leucine zipper.
Human liver HepG2 cells are transiently transfected with multiple reporter transcription units (MRTUs) in 6-well plates using FuGene 6 reagent (Roche; 3 ml FuGene/1 mg DNA). The MRTU constructs are regulated by a cis-regulating element (promoter). […] A major difference between the CIS and TRANS system is that in CIS activities of endogenous TFs are measured, whereas the TRANS assay evaluates changes in activities of exogenous, chimeric NR-Gal4 proteins. […] At the end of 24 hour incubation, total RNA was isolated using TriZol reagent (Invitrogen). The isolated RNA is then reverse-transcribed using oligo(dT) primer and Mo-MLV reverse transcriptase (Invitrogen) with DNAse I (Ambion) treatment for 30 min. The one-tenth of the produced cDNA was amplified by PCR using Taq DNA polymerase (Invitrogen) and two reporter sequence-specific primers. The PCR products were fluorescently labeled by primer extension with 6-arboxyfluorescein (6-FAM) 5'-labeled reporter sequence-specific primer (2 min at 95 C, 20 s at 68 C and 10 min at 72 C) and these products were digested with 5U of HpaI (New England Biolabs) for 2h at 37 C. The fragments were purified using Qiaquick PCR columns (Qiagen), analyzed on an ABI 3130xL genetic analyzer (Applied Biosystems) with peak positions identified by using a set of X-rhodamine (ROX)-labeled MapMarker1000 molecular weight standards (BioVentures). The raw capillary electrophoresis data was processed using Attagraph software (Attagene).
In the case of `CCc1cccc(C)c1N(C(=O)CCl)C(C)COC` (stereo not given), the AC50 is reported as 9.57 µM (active). In the case of `CCCSP(=O)(OCC)Oc1ccc(Br)cc1Cl` (stereo not given), the outcome is reported as “inactive”. In the case of `FC(F)C(F)(F)OCC(Cn1cncn1)c1ccc(Cl)cc1Cl` (stereo not given), the outcome is reported as “inactive”. In the case of `C=C(C)[C@H]1Cc2c(ccc3c2O[C@@H]2COc4cc(OC)c(OC)cc4[C@@H]2C3=O)O1`, the AC50 is reported as 0.0044 µM (active). For `CC1=NNC(=O)N(/N=C/c2cccnc2)C1`, the outcome was “inactive”. For `COP(=O)(OC)OC(Br)C(Cl)(Cl)Br` (stereo not given), the outcome was “inactive”. In the case of `O=[N+]([O-])c1cc(C(F)(F)F)c(Cl)c([N+](=O)[O-])c1Nc1ncc(C(F)(F)F)cc1Cl`, the outcome is reported as “inactive” and the AC50 is reported as 2.7 µM (active). For `CON=C(C(=O)OC)c1ccccc1CON=C(C)c1cccc(C(F)(F)F)c1`, the outcome was “inactive”. In the case of `CCOP(=O)(NC(C)C)Oc1ccc(SC)c(C)c1` (stereo not given), the outcome is reported as “inactive”. For `CCCOCC(=Nc1ccc(Cl)cc1C(F)(F)F)n1ccnc1`, the outcome was “inactive”. For `CCCOc1nn(C(=O)NS(=O)(=O)c2ccccc2C(=O)OC)c(=O)n1C`, the outcome was “inactive”. With `CN(C)C(=O)Nc1cccc(C(F)(F)F)c1` the outcome was “inactive”. With `CCOC(=O)CC(SP(=O)(OC)OC)C(=O)OCC` (stereo not given) the outcome was “inactive”. For `Cc1nn(-c2cc(NS(C)(=O)=O)c(Cl)cc2Cl)c(=O)n1C(F)F`, the outcome was “inactive”. For `CC(C)=CC1C(C(=O)OCN2C(=O)C3=C(CCCC3)C2=O)C1(C)C` (stereo not given), the AC50 was 71.2 µM (active). With `COP(=O)(OC)C(O)C(Cl)(Cl)Cl` (stereo not given) the AC50 was 35.2 µM (active). For `CC[C@H](C)[C@H]1O[C@]2(C=C[C@@H]1C)C[C@@H]1C[C@@H](C/C=C(\C)[C@@H](O[C@H]3C[C@H](OC)[C@@H](O[C@H]4C[C@H](OC)[C@@H](NC)[C@H](C)O4)[C@H](C)O3)[C@@H](C)/C=C/C=C3\CO[C@@H]4[C@H](O)C(C)=C[C@@H](C(=O)O1)[C@]34O)O2`, the outcome was “inactive”. In the case of `CNC(=O)Oc1cccc2c1OC(C)(C)O2`, the AC50 is reported as 61 µM (active). In the case of `CCCCN(CC)c1c([N+](=O)[O-])cc(C(F)(F)F)cc1[N+](=O)[O-]`, the outcome is reported as “inactive”. With `CCOP(=O)(SC(C)CC)N1CCSC1=O` (stereo not given) the outcome was “inactive”. With `CC(=NC#N)N(C)Cc1ccc(Cl)nc1` the outcome was “inactive”. In the case of `CC(COc1ccc(Oc2ccccc2)cc1)Oc1ccccn1` (stereo not given), the AC50 is reported as 19.1 µM (active). In the case of `CCCCSP(=O)(SCCCC)SCCCC`, the AC50 is reported as 70.1 µM (active). With `CCOP(=S)(OCC)Oc1ccc([N+](=O)[O-])cc1` the AC50 was 82.6 µM (active). For `C[N+]1(C)CCCCC1`, the outcome was “inactive”. For `CCOP(=S)(OCC)Oc1ccc2c(C)c(Cl)c(=O)oc2c1`, the outcome was “inactive”. For `Nc1nc(N)nc(NC2CC2)n1`, the outcome was “inactive”. For `O=c1ccc(=O)[nH][nH]1`, the outcome was “inactive”. With `S=C1NCCN1` the outcome was “inactive”. In the case of `CCOC(=O)COc1cc(-c2nn(C)c(OC(F)F)c2Cl)c(F)cc1Cl`, the outcome is reported as “inactive”. For `CSC1=N[C@@](C)(c2ccccc2)C(=O)N1Nc1ccccc1`, the AC50 was 3.2 µM (active). With `CCC(=NOC/C=C/Cl)C1=C(O)CC(C2CCOCC2)CC1=O` (stereo not given) the outcome was “inactive”. For `CSc1nnc(C(C)(C)C)c(=O)n1N`, the outcome was “inactive”. For `CCC(CC)Nc1c([N+](=O)[O-])cc(C)c(C)c1[N+](=O)[O-]`, the outcome was “inactive”. With `CCCCOC(=O)[C@@H](C)Oc1ccc(Oc2ccc(C#N)cc2F)cc1` the outcome was “inactive”. With `COP(=O)(OC)SCn1c(=O)oc2cc(Cl)cnc21` the outcome was “inactive”. With `COc1cc(OC)nc(Sc2cccc(Cl)c2C(=O)O)n1` the outcome was “inactive”. With `CC(C)N(C(=O)SCC(Cl)=C(Cl)Cl)C(C)C` the outcome was “inactive”. With `COc1ccc(C(=CC(=O)N2CCOCC2)c2ccc(Cl)cc2)cc1OC` the outcome was “inactive”.
